{"source": "PubChem BioAssay AID624405", "about": "(Broad Institute, 2012)", "note": "Out of some 1,900 compounds screened, about 250 (13%) were called active. Not shown: some 4% with an inconclusive outcome. The list is a sample of the results. Entries with a potency or affinity are not part of this list. Values without a mark were called inactive.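 How the source made its calls: active means fitted curve reaches 40% rescue activity at or below the top valid dose, in every test run; inconclusive means test runs disagree, some active and some inactive; inactive means every run misses the threshold or moves the wrong way.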", "data": [{"assay": "suppressors of statin myotoxicity in myotubes, dose response, cell-based, C2C12 myotubes, ATP luminescence, cherry pick (AID 624405);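 further: myotubes are challenged with simvastatin at 10 µM to lower ATP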", "conditions": "C2C12 myotubes + simvastatin, 48 h, scaled: DMSO wells 0, geranylgeraniol wells 100; series mostly up to 19.5 µM; rescue activity (ATP increase): at the top concentration", "values": [{"smiles": "O=C(CN(c1ccc(F)cc1)S(=O)(=O)c1ccccc1)NCc1ccco1", "rescue activity (ATP increase)": "6.02%"}, {"smiles": "O=C(c1ccco1)N1CCN(C(=O)c2cc3sccc3n2Cc2ccccc2)CC1", "rescue activity (ATP increase)": "18%"}, {"smiles": "CC(C)Oc1ccc(C(=O)NCc2ccco2)cc1", "rescue activity (ATP increase)": "-11.3%"}, {"smiles": "O=C(NCc1ccco1)C1CCN(C(=O)c2cc3sccc3n2Cc2ccc(F)cc2)CC1", "rescue activity (ATP increase)": "36.2%"}, {"smiles": "CCN1CCN(c2ccc(NC(=O)Cc3ccccc3)cc2)CC1", "rescue activity (ATP increase)": "-4.12%"}, {"smiles": "O=S(=O)(c1cccc2nsnc12)N1CCOCC1", "rescue activity (ATP increase)": "28.7%"}, {"smiles": "COc1ccc(NC(=O)Nc2ccc3c(c2)C(=O)N([C@H](C)CO)C[C@@H](C)[C@@H](CN(C)Cc2ccc(C(F)(F)F)cc2)OCCCC[C@@H](C)O3)cc1", "rescue activity (ATP increase)": "-2.15%"}, {"smiles": "CCC(C)(NC(=O)CNC(C)=O)C(=O)NC1CCCCC1", "note": "(stereo not given)", "rescue activity (ATP increase)": "1.71%"}, {"smiles": "COc1ccc(C#Cc2cnc3c(c2)C(=O)N([C@@H](C)CO)C[C@@H](C)[C@H](CN(C)C(=O)Nc2cccc(OC)c2)O3)cc1", "rescue activity (ATP increase)": "17.4%"}, {"smiles": "CCOC(=O)c1ccc2c(c1)nc(COc1ccc(OC)cc1)n2CC", "rescue activity (ATP increase)": "-4.99%"}, {"smiles": "CCOCCn1c(COc2ccccc2)nc2ccccc21", "rescue activity (ATP increase)": "17.6%"}, {"smiles": "O=C(CCCCCn1c(=O)[nH]c2ccsc2c1=O)NCc1ccc(F)cc1", "rescue activity (ATP increase)": "1.05%"}, {"smiles": "CCc1ccc(NC(=O)c2cc(-c3cccs3)on2)cc1", "rescue activity (ATP increase)": "-4.74%"}, {"smiles": "CCOC(=O)/C=C(\\C)Nc1cc(C)nn1-c1ccccc1", "rescue activity (ATP increase)": "10.6%"}, {"smiles": "C[C@@H]1CN([C@H](C)CO)C(=O)c2cc(NC(=O)Cc3cn(C)c4ccccc34)ccc2O[C@H]1CN(C)S(=O)(=O)c1cccs1", "rescue activity (ATP increase)": "14.4%"}, {"smiles": "O=C(NCc1ccco1)C(c1ccc(F)cc1)N(Cc1cccnc1)C(=O)Cn1nnc2ccccc21", "note": "(stereo not given)", "rescue activity (ATP increase)": "-5.93%"}, {"smiles": "C[C@@H]1CN([C@@H](C)CO)C(=O)Cc2cc(NC(=O)CCCCCC(=O)Nc3ccccc3N)ccc2O[C@H]1CN(C)Cc1ccc(C(F)(F)F)cc1", "rescue activity (ATP increase)": "16%"}, {"smiles": "C[C@@H]1CN([C@H](C)CO)C(=O)Cc2cc(NC(=O)CCCCCC(=O)Nc3ccccc3N)ccc2O[C@@H]1CN(C)Cc1ccc(C(F)(F)F)cc1", "rescue activity (ATP increase)": "11% [at 16 µM]"}, {"smiles": "C[C@@H]1CN([C@@H](C)CO)C(=O)Cc2cc(NC(=O)CCCCCC(=O)Nc3ccccc3N)ccc2O[C@@H]1CN(C)Cc1ccc(C(F)(F)F)cc1", "rescue activity (ATP increase)": "13.1% [at 21 µM]"}, {"smiles": "C[C@@H]1CN([C@H](C)CO)C(=O)Cc2cc(NC(=O)CCCCCC(=O)Nc3ccccc3N)ccc2O[C@H]1CN(C)Cc1ccc(C(F)(F)F)cc1", "rescue activity (ATP increase)": "40.4%"}, {"smiles": "Cc1cc(C)c2c(CN3CCN(Cc4ccc5c(c4)OCO5)CC3)cc(=O)oc2c1", "rescue activity (ATP increase)": "3.37%"}, {"smiles": "C[C@H](CO)N1C[C@H](C)[C@@H](CN(C)Cc2ccc(C(F)(F)F)cc2)Oc2ccc(NS(=O)(=O)c3ccc(Cl)cc3)cc2CC1=O", "rescue activity (ATP increase)": "12.9%"}, {"smiles": "C[C@@H]1CCCCO[C@@H](CN(C)Cc2ccc(C(F)(F)F)cc2)[C@H](C)CN([C@@H](C)CO)C(=O)c2cc(NS(=O)(=O)c3cccs3)ccc2O1", "rescue activity (ATP increase)": "-14.7%"}, {"smiles": "Cc1ccc(-c2cnc3c(c2)C(=O)N([C@H](C)CO)C[C@H](C)[C@@H](CN(C)C(=O)Cc2ccccc2)O3)cc1", "rescue activity (ATP increase)": "24.1%"}, {"smiles": "CCC(C)(C)NC(=O)CN(C(=O)CNS(=O)(=O)c1ccccc1)c1ccccc1", "rescue activity (ATP increase)": "7.7%"}, {"smiles": "COc1ccc(CN2[C@@H](CO)[C@@H]3c4ccccc4N(C(=O)c4ccccc4)C[C@@H]32)cc1", "rescue activity (ATP increase)": "-25.7%"}, {"smiles": "CC(C)CC(c1nnnn1C1CCCC1)N1CCN(c2ccccc2F)CC1", "note": "(stereo not given)", "rescue activity (ATP increase)": "-4.36%"}, {"smiles": "Fc1ccc(C(c2nnnn2C2CCCC2)N2CCN(Cc3ccccc3)CC2)cc1", "note": "(stereo not given)", "rescue activity (ATP increase)": "-29.7%"}, {"smiles": "Cc1ccc(NS(=O)(=O)c2ccc(C)c(C(=O)N3CCN(C)CC3)c2)cc1", "rescue activity (ATP increase)": "8.73%"}, {"smiles": "Cc1ccc(-n2c(=O)cc(N3CCN(C(=O)c4ccco4)CC3)[nH]c2=O)cc1", "rescue activity (ATP increase)": "14.2%"}, {"smiles": "COc1ccc(Oc2coc3c(CN(C)C)c(O)ccc3c2=O)cc1", "rescue activity (ATP increase)": "-19%"}, {"smiles": "O=C(Nc1ccc(N2CCN(C(=O)c3ccccc3)CC2)c(Cl)c1)c1ccco1", "rescue activity (ATP increase)": "49.6%"}, {"smiles": "Cc1cc(N2CCN(c3nnnn3-c3ccccc3)CC2)n2ncnc2n1", "rescue activity (ATP increase)": "12.1%"}, {"smiles": "C=CCSc1nnc(CSc2nc3sc4c(c3c(=O)[nH]2)CCCC4)n1-c1ccccc1", "rescue activity (ATP increase)": "15.6%"}, {"smiles": "C[C@@H]1CN([C@@H](C)CO)C(=O)c2cc(C#CC3CCCCC3)cnc2O[C@H]1CN(C)C(=O)C1CCCCC1", "rescue activity (ATP increase)": "7.55%"}, {"smiles": "COc1cc2c(cc1OC)C(c1cc(OC)c(OC)c(OC)c1)NCC2", "note": "(stereo not given)", "rescue activity (ATP increase)": "26.8%"}, {"smiles": "C[C@@H]1CCCCO[C@H](CN(C)C(=O)Nc2cccc3ccccc23)[C@@H](C)CN([C@H](C)CO)C(=O)c2cc(NS(=O)(=O)c3ccc(Cl)cc3)ccc2O1", "rescue activity (ATP increase)": "0.795%"}, {"smiles": "CCN(CC)C(=O)c1sc(N)c(C#N)c1C", "rescue activity (ATP increase)": "-19.9%"}, {"smiles": "COc1ccc(CN(C)C[C@H]2OCCCC[C@H](C)Oc3ccc(NC(=O)NC(C)C)cc3C(=O)N([C@@H](C)CO)C[C@H]2C)cc1", "rescue activity (ATP increase)": "-12.1%"}, {"smiles": "CS(=O)(=O)N1CCN(c2cccc(Cl)n2)CC1", "rescue activity (ATP increase)": "38.9%"}, {"smiles": "O=C(c1ccccc1CCc1ccccc1)N1CCOCC1", "rescue activity (ATP increase)": "9.2%"}, {"smiles": "C[C@@H]1CCCCO[C@H](CN(C)S(=O)(=O)c2ccc(F)cc2)[C@H](C)CN([C@@H](C)CO)C(=O)c2cc(NC(=O)Cc3ccccc3)ccc2O1", "rescue activity (ATP increase)": "2.54%"}, {"smiles": "Cc1ccccc1C(=O)NCc1nnc(SCC(=O)N2CCN(c3ccccc3)CC2)n1C", "rescue activity (ATP increase)": "2.25%"}, {"smiles": "C[C@@H]1CN([C@H](C)CO)C(=O)c2cccc(NC(=O)c3ccc(-c4nccs4)cc3)c2O[C@@H]1CN(C)C(=O)Nc1cccc2ccccc12", "rescue activity (ATP increase)": "11.6%"}, {"smiles": "C[C@H]1CN([C@@H](C)CO)C(=O)Cc2cc(NC(=O)Nc3ccc4c(c3)OCO4)ccc2O[C@@H]1CN(C)Cc1ccc(-c2ccccc2)cc1", "rescue activity (ATP increase)": "22.7%"}, {"smiles": "C[C@H](CO)N1C[C@H](C)[C@@H](CN(C)Cc2ccc(-c3ccccc3)cc2)Oc2ccc(NC(=O)Nc3ccc4c(c3)OCO4)cc2CC1=O", "rescue activity (ATP increase)": "17.1%"}, {"smiles": "C[C@@H]1CCCCO[C@@H](CN(C)S(=O)(=O)c2ccc(F)cc2)[C@H](C)CN([C@@H](C)CO)C(=O)c2cc(NC(=O)Nc3cccc4ccccc34)ccc2O1", "rescue activity (ATP increase)": "33.3%"}, {"smiles": "C[C@@H]1CN([C@@H](C)CO)S(=O)(=O)c2ccc(/C=C/c3ccccc3)cc2O[C@@H]1CN(C)C(=O)NC1CCCC1", "rescue activity (ATP increase)": "28.4%"}, {"smiles": "CCCn1c(SCC(=O)c2ccc(OC)c(OC)c2)nc2c1c(=O)n(C)c(=O)n2C", "rescue activity (ATP increase)": "8.41%"}, {"smiles": "Cc1ccc(N(C(=O)Cn2nnc3ccccc32)C(C(=O)NCc2ccco2)c2ccc(C)o2)cc1", "note": "(stereo not given)", "rescue activity (ATP increase)": "65.9%"}]}]}
